# Measurements: article PMC7862700, “An all-to-all approach to the identification of sequence-specific readers for epigenetic DNA modifications on cytosine”
# Legend:
# Test in all cases: DAPPL (digital affinity profiling via proximity ligation, sequencing); 10 mM Tris-HCl pH 7.5, 50 mM NaCl, 1 mM DTT, 4% glycerol, room temperature, 30 min; GST-TFs on glutathione beads, 16-mer random dsDNA library, 0.1% formaldehyde crosslink after washing; high values mean tight binding
# FEV = target: T1, FEV (Homo sapiens, UniProt Q99581 1-238); settings: protein: recombinant; tags: N-terminal GST; dsDNA, one strand shown
# T1 sequence: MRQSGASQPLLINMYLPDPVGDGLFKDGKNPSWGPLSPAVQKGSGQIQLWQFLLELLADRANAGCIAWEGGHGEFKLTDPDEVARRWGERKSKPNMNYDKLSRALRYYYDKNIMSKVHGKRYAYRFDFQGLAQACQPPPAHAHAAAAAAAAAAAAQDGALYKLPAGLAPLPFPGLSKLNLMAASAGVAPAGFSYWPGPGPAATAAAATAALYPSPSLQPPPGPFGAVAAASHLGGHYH
# Method in brief: (§1)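 Binding signal is each hexamer's read frequency for a factor divided by its frequency in the tag-only sample. The factors were GST-fused human transcription factors from yeast, captured on glutathione beads, DNA-barcoded and pooled with that sample. Pools were incubated with 200 nmole of a random double-stranded 16-mer DNA library in Tris/NaCl/DTT/glycerol buffer at room temperature for 30 min, then washed, crosslinked with 0.1% formaldehyde, proximity-ligated with BsaI/T4 ligase (1 h, 37 °C), PCR-amplified and sequenced on an Illumina NextSeq500.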
# ETV5 = ETV5 (Homo sapiens, UniProt P41161 1-510); settings: protein: recombinant; tags: N-terminal GST; dsDNA, one strand shown
# ETV5, sequence (P41161 whole entry): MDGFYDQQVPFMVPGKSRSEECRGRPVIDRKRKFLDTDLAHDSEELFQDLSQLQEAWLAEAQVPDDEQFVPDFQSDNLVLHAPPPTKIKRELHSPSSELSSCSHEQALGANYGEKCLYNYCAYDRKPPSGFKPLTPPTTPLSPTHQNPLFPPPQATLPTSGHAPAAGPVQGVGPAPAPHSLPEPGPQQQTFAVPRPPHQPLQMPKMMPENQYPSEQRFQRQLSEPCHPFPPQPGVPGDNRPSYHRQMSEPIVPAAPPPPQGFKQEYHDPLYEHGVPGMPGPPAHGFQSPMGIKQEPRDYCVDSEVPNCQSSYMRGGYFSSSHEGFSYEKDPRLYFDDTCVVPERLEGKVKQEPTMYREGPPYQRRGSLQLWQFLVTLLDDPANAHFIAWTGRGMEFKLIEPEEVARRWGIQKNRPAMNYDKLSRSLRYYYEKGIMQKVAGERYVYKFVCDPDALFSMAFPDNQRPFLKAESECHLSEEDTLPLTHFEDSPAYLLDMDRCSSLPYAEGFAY
# Method in brief: as §1
# HSF1 = HSF1 (Homo sapiens, UniProt Q00613 1-529); settings: protein: recombinant; tags: N-terminal GST; chain copies: 3; dsDNA, one strand shown
# HSF1, sequence (Q00613 whole entry): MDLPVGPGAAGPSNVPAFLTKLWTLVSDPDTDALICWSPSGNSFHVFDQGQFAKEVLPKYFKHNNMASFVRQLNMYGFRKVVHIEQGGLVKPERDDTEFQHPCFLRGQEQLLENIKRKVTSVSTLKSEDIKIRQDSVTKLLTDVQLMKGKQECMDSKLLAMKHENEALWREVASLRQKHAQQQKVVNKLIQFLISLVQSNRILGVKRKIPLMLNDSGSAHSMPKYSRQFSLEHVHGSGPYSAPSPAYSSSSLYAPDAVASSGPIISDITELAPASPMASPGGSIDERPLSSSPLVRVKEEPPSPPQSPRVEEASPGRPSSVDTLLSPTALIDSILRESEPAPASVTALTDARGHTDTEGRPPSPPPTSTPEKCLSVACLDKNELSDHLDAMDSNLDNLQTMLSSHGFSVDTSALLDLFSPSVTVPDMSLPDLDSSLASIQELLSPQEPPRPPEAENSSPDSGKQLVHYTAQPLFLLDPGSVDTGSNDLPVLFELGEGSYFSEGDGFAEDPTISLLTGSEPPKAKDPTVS
# Method in brief: as §1
# SPIC = target: T2, SPIC (Homo sapiens, UniProt Q8N5J4 1-248); settings: protein: recombinant; tags: N-terminal GST; dsDNA, one strand shown
# T2 sequence: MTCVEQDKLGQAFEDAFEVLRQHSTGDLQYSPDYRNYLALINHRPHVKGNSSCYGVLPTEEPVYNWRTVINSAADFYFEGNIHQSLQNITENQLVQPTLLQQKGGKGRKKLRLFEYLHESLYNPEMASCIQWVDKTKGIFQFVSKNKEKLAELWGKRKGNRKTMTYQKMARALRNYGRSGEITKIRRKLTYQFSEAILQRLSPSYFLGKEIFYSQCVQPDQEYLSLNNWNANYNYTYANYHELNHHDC
# Method in brief: as §1
# ELF4 = ELF4 (Homo sapiens, UniProt Q99607 1-663); settings: protein: recombinant; tags: N-terminal GST; dsDNA, one strand shown
# ELF4, sequence (Q99607 whole entry): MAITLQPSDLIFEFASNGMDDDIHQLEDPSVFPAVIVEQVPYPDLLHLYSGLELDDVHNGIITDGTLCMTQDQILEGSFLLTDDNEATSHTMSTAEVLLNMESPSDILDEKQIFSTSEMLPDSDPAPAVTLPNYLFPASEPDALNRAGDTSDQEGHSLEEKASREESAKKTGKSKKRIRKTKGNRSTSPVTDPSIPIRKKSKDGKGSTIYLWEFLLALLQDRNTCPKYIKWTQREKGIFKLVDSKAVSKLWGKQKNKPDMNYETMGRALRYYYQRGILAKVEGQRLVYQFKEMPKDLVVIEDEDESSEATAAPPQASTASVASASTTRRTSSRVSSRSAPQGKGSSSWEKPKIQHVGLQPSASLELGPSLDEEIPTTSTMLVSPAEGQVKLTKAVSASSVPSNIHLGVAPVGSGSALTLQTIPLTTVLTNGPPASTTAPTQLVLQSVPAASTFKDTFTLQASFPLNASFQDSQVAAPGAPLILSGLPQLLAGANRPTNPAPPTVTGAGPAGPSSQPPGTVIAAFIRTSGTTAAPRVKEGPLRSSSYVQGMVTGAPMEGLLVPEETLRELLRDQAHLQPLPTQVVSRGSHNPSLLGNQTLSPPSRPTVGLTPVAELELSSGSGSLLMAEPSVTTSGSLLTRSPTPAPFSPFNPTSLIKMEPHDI
# Method in brief: as §1
# ELK4 = target: T3, ELK4 (Homo sapiens, UniProt P28324-2 1-405); settings: protein: recombinant; tags: N-terminal GST; dsDNA, one strand shown
# T3 sequence: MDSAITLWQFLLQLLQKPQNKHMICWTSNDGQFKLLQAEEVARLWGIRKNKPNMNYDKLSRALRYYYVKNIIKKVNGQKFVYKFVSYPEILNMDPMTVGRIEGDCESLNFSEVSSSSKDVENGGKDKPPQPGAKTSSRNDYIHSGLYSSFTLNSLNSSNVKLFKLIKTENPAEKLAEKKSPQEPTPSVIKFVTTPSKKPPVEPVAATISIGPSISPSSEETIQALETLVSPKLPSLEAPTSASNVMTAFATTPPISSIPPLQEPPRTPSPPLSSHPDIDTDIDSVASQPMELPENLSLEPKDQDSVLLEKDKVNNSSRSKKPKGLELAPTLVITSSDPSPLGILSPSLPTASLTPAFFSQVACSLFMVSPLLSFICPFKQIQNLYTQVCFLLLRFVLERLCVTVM
# Method in brief: as §1
# ETV2 = target: T4, ETV2 (Homo sapiens, UniProt O00321 1-342); settings: protein: recombinant; tags: N-terminal GST; dsDNA, one strand shown
# T4 sequence: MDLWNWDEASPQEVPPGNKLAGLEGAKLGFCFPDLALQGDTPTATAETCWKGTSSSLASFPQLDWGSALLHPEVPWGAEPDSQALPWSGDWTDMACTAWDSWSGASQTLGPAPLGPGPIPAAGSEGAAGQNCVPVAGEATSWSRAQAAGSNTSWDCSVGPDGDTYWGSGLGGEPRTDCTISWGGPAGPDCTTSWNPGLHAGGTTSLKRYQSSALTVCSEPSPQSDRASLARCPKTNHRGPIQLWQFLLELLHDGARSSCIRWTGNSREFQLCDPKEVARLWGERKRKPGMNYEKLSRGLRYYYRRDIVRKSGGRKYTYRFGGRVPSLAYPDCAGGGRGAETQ
# Method in brief: as §1
# ELF3 = target: T5, ELF3 (Homo sapiens, UniProt P78545 1-371); settings: protein: recombinant; tags: N-terminal GST; dsDNA, one strand shown
# T5 sequence: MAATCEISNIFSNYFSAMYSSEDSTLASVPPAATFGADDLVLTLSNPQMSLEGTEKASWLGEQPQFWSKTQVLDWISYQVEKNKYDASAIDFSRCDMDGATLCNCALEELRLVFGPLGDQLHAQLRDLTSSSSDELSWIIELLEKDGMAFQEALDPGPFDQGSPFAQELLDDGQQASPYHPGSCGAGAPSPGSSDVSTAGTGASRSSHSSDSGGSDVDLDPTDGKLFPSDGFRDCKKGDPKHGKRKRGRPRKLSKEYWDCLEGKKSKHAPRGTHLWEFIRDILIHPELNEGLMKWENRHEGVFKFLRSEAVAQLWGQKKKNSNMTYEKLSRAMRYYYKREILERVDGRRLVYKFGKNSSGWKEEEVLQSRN
# Method in brief: as §1
# CRX = CRX (Homo sapiens, UniProt O43186 1-299); settings: protein: recombinant; tags: N-terminal GST; dsDNA, one strand shown
# CRX, sequence (O43186 whole entry): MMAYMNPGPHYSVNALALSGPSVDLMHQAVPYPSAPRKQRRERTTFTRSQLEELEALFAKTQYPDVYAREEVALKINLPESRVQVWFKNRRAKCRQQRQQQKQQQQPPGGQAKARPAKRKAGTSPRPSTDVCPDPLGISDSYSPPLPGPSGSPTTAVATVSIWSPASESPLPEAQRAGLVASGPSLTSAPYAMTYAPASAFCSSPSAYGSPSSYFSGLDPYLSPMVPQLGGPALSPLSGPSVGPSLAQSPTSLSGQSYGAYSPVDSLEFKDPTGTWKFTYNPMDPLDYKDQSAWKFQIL
# Method in brief: as §1
# ETV1 = ETV1 (Homo sapiens, UniProt P50549 1-477); settings: protein: recombinant; tags: N-terminal GST; dsDNA, one strand shown
# ETV1, sequence (P50549 whole entry): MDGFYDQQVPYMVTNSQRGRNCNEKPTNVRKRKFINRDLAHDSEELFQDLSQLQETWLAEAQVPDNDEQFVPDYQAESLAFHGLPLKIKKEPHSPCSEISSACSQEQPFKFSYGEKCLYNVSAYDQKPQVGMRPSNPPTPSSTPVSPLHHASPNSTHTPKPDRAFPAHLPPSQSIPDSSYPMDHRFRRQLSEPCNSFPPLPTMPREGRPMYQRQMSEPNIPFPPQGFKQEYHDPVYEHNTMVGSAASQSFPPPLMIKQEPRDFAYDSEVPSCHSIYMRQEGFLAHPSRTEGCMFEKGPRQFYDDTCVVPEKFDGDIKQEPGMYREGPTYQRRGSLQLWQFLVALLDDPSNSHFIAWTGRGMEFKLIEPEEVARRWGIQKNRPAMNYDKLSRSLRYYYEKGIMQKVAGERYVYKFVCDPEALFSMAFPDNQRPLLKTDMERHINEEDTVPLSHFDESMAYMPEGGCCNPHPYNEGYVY
# Method in brief: as §1
# ERF = target: T6, ERF (Homo sapiens, UniProt P50548 1-548); settings: protein: recombinant; tags: N-terminal GST; dsDNA, one strand shown
# T6 sequence: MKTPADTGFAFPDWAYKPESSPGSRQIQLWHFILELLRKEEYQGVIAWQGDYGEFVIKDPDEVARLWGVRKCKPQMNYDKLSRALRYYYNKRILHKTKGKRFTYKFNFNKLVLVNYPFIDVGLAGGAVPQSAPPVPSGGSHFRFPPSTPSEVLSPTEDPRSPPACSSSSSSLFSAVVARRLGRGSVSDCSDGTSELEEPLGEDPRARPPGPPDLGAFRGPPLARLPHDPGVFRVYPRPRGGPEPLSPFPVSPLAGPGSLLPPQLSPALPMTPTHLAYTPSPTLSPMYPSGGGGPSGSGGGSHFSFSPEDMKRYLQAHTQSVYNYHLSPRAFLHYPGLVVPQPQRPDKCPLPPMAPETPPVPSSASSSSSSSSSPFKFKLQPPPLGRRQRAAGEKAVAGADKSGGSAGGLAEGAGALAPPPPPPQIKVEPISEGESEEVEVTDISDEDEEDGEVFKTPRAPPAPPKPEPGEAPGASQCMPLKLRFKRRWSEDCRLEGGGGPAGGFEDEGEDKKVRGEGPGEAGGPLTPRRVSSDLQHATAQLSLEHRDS
# Method in brief: as §1
# ETV3L = target: T7, ETV3L (Homo sapiens, UniProt Q6ZN32 1-361); settings: protein: recombinant; tags: N-terminal GST; dsDNA, one strand shown
# T7 sequence: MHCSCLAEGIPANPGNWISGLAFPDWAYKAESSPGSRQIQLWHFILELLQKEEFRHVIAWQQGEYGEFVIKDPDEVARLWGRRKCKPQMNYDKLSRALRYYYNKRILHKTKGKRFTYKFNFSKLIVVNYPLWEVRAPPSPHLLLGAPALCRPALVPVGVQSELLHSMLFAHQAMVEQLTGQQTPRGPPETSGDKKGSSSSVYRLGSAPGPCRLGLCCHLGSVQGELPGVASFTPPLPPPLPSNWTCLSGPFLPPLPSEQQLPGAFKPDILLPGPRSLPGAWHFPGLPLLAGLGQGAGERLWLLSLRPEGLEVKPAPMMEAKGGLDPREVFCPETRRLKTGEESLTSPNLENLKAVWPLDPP
# Method in brief: as §1
# ETS2 = target: T8, ETS2 (Homo sapiens, UniProt P15036 1-469); settings: protein: recombinant; tags: N-terminal GST; dsDNA, one strand shown
# T8 sequence: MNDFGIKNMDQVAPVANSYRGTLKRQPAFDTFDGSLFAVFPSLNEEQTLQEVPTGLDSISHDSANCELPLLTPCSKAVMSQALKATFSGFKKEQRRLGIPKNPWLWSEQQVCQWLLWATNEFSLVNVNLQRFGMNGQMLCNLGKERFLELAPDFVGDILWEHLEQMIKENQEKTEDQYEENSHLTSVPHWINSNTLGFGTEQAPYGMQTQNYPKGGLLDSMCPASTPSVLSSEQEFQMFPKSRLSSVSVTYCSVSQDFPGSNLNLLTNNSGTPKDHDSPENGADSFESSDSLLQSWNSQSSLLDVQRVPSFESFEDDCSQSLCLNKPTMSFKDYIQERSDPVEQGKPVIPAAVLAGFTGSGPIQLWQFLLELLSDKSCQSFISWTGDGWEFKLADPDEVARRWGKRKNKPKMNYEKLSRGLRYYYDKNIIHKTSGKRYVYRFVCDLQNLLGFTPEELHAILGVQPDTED
# Method in brief: as §1
# SPDEF = target: T9, SPDEF (Homo sapiens, UniProt O95238 1-335); settings: protein: recombinant; tags: N-terminal GST; dsDNA, one strand shown
# T9 sequence: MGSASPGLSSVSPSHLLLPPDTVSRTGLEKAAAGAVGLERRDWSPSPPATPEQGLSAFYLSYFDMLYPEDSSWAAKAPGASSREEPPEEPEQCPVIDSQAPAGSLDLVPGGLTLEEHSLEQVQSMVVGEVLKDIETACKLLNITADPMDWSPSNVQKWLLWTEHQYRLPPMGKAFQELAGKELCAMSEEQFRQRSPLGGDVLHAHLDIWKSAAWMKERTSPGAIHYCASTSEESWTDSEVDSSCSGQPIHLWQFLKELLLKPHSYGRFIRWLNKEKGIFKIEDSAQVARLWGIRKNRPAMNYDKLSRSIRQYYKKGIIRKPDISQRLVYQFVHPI
# Method in brief: as §1
# ETV7 = target: T10, ETV7 (Homo sapiens, UniProt Q9Y603 1-341); settings: protein: recombinant; tags: N-terminal GST; dsDNA, one strand shown
# T10 sequence: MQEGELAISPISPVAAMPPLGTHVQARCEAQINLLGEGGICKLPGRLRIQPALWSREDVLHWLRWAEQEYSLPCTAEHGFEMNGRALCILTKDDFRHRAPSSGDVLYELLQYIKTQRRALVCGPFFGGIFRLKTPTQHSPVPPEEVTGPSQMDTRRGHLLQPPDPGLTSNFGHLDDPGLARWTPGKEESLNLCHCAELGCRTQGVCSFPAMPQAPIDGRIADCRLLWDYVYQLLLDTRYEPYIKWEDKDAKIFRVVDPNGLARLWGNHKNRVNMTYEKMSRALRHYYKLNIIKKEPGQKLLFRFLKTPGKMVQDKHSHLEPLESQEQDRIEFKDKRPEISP
# Method in brief: as §1
# ELF5 = target: T11, ELF5 (Homo sapiens, UniProt Q9UKW6-2 1-255); settings: protein: recombinant; tags: N-terminal GST; dsDNA, one strand shown
# T11 sequence: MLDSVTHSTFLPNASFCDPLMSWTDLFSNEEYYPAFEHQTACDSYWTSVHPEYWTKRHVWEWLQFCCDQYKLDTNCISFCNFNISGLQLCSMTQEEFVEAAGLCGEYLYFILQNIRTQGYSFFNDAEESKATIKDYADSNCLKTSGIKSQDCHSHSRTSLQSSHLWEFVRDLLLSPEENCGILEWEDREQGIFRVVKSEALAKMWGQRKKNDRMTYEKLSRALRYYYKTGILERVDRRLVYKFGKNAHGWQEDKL
# Method in brief: as §1
# ETV3 = target: T12, ETV3 (Homo sapiens, UniProt P41162-2 1-143); settings: protein: recombinant; tags: N-terminal GST; dsDNA, one strand shown
# T12 sequence: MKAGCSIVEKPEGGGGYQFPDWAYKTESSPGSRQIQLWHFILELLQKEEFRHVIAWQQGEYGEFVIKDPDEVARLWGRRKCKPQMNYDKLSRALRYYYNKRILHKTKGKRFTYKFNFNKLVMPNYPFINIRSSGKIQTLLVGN
# Method in brief: as §1
# ETV6 = ETV6 (Homo sapiens, UniProt P41212 1-452); settings: protein: recombinant; tags: N-terminal GST; dsDNA, one strand shown
# ETV6, sequence (P41212 whole entry): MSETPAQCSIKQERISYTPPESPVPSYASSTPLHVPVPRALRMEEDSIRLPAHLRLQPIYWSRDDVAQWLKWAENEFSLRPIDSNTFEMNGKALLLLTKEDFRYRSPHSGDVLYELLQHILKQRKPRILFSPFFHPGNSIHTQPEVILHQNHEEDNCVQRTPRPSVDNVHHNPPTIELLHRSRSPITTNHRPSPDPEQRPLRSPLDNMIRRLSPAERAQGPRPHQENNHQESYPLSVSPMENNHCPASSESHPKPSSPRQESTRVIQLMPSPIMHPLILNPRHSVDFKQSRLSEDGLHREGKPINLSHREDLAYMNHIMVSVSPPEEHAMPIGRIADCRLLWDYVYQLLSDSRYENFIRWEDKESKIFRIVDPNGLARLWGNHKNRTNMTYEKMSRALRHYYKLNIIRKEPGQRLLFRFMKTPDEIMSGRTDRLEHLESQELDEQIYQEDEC
# Method in brief: as §1
sequence,measurement,setting,value
TATACT,binding signal,FEV,"1.29 fold enrichment (6-mer frequency, TF over GST control)"
same,binding signal,ETV5,"1.34 fold enrichment (6-mer frequency, TF over GST control)"
same,binding signal,HSF1,"1.4 fold enrichment (6-mer frequency, TF over GST control)"
same,binding signal,SPIC,"1.43 fold enrichment (6-mer frequency, TF over GST control)"
same,binding signal,ELF4,"1.31 fold enrichment (6-mer frequency, TF over GST control)"
same,binding signal,ELK4,"1.25 fold enrichment (6-mer frequency, TF over GST control)"
same,binding signal,ETV2,"1.31 fold enrichment (6-mer frequency, TF over GST control)"
same,binding signal,ELF3,"1.3 fold enrichment (6-mer frequency, TF over GST control)"
same,binding signal,CRX,"1.68 fold enrichment (6-mer frequency, TF over GST control)"
same,binding signal,ETV1,"1.34 fold enrichment (6-mer frequency, TF over GST control)"
same,binding signal,ERF,"1.3 fold enrichment (6-mer frequency, TF over GST control)"
same,binding signal,ETV3L,"1.29 fold enrichment (6-mer frequency, TF over GST control)"
same,binding signal,ETS2,"1.38 fold enrichment (6-mer frequency, TF over GST control)"
same,binding signal,SPDEF,"1.52 fold enrichment (6-mer frequency, TF over GST control)"
same,binding signal,ETV7,"1.31 fold enrichment (6-mer frequency, TF over GST control)"
same,binding signal,ELF5,"1.34 fold enrichment (6-mer frequency, TF over GST control)"
same,binding signal,ETV3,"1.34 fold enrichment (6-mer frequency, TF over GST control)"
same,binding signal,ETV6,"1.45 fold enrichment (6-mer frequency, TF over GST control)"
